Screening results as filed in PubChem.
SMN2 splice enh: SMN2 splice variant enhancement; Potency, µM (titrated, usually from 46.1 µM), for the others: top-dose activity change, positive = activation, actives largely listed as activators; HEK293 SMN2-luciferase splicing reporter, luminescence, 30-36 h; 2.8% of 210,000 active; AID 1458; further: % of control where 0% means no effect; nearly all actives have a fitted effect of over 55% in size
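HEK293 cells carry an SMN2 […]–luciferase reporter in which exon 7 inclusion puts luciferase in frame. Cells were plated 10-12 h before compound addition, then incubated 30-36 h at 37C. ONE-Glo luminescence was read; sodium butyrate at 4.5 mM final served as control.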
NPC1 prom act: NPC1 promoter activation. Potency, µM (highest dose often 9.22 µM), without a hit: at the highest dose activation, actives largely listed as activators. 2.4% of 320,000 active. Huh7 NPC1 promoter luciferase reporter, 24 h. AID 485313; further: % of control where 0% means no effect; nearly all actives have a fitted effect of over 60% in size
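Luminescence read-out of NPC1 promoter-driven luciferase in stably transfected Huh7 cells; compounds delivered in DMSO and left 24 h at 37C, 5% CO2, qHTS titration format.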
Rab9 prom act: activators of Rab9 promoter. AID 485297. Huh7 Rab9 promoter-luciferase reporter, luminescence, 24 h. Potency, µM (titrated, usually from 9.22 µM), without a hit: at the highest dose activation, negative = inhibition, actives largely listed as activators. 2.8% of 320,000 active; further: % of control where 0% means no effect; nearly all actives have a fitted effect of over 60% in size
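Cell-based reporter: Huh7 stable for Rab9 promoter-driven luciferase, plated in reduced-serum medium with 10% FBS at 1500 cells/well, compound-treated 24 h at 37 °C, luminescence read after 10 min reagent.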
ELG1 genotox: induces genotoxicity in HEK293T cells with luciferase-tagged ELG1 | HEK293T ELG1-luciferase reporter, luminescence, 16 h | Potency, µM (highest dose often 46 µM), without a hit: top-dose activity change, positive = activation, actives largely listed as activators | 1.3% of 330,000 active; further: % of control where 0% means no effect; nearly all actives have a fitted effect of over 60% in size
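Screening used a luciferase reporter fused to human ELG1 in HEK293T cells. Luminescence was read on a CCD plate imager after 16 hr exposure and 30 min ONE-Glo incubation.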
FLuc counter: inhibits or activates purified firefly luciferase, miR-21 counter-screen | P08659 | purified FLuc, Km substrates, luminescence inhibition | Potency, µM (series often up to 57.5 µM), without a hit: at the highest dose activity change, negative = inhibition, most hits filed as inhibitors | 6.9% of 360,000 active | AID 588342;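 further: plate controls were vehicle for no effect and reference inhibitor for full effect; nearly all actives have a fitted effect of over 55% in size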
Target sequence (P08659 whole entry, looked up): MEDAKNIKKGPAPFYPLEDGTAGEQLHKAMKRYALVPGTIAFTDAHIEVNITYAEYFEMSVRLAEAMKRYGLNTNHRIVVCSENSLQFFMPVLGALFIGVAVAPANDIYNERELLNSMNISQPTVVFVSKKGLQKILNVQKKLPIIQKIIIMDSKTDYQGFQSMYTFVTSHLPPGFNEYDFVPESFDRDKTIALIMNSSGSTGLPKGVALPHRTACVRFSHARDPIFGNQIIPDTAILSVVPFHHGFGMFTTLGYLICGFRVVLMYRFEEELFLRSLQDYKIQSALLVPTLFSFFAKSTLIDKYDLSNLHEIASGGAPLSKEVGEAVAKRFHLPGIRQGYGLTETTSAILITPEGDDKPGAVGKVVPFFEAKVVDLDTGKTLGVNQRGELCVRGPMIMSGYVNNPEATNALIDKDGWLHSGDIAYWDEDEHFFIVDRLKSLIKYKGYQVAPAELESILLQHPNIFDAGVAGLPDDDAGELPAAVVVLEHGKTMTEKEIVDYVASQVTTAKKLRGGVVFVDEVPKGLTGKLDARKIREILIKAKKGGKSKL
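Purified P. pyralis luciferase (10nM final) with 10uM D-luciferin and 10uM ATP (Km levels) in 50mM Tris acetate pH 7.5, 10mM Mg acetate, 0.01% Tween-20, 0.05% BSA; qHTS 6-point titration, ~60 µM downward; luminescence read.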
Starred values were filed as active, the others as inactive; [ ] = remark or other dose. Shown are actives, neighbours in structure and some others; about 7.4% of the full set was active somewhere. The call rests on the fitted dose curve; in most records, active means well fitted curve in the direction sought with a large enough effect; inconclusive means small, poorly fitted or top-dose-only effect, or another doubt; inactive means no such curve, though single readings can be large; an effect the other way counts as inactive or inconclusive. Potency means the concentration at half of the fitted maximal effect.

COc1ccc(-c2csc(Nc3cccc(C)n3)n2)cc1C was read as NPC1 prom act 2.2µM*, Rab9 prom act 1.6µM*, ELG1 genotox inconclusive and FLuc counter 3.4µM*.
CC(=O)c1sc(N/N=C/c2cccc(O)c2)nc1C was read as NPC1 prom act 10%, Rab9 prom act inconclusive, ELG1 genotox inconclusive and FLuc counter 9.5µM*.
Cc1nc(Nc2ccccc2)sc1-c1ccccc1 was read as NPC1 prom act 1.3µM*, Rab9 prom act 0.4µM*, ELG1 genotox inconclusive and FLuc counter 0.34µM*.
For CCOc1ccc(Nc2n[nH]c(=S)s2)cc1 the results were NPC1 prom act 2.5µM*, Rab9 prom act 1.8µM*, ELG1 genotox inconclusive and FLuc counter inconclusive.
Cc1nnsc1C(=O)NNC(=O)c1ccc(C(F)(F)F)cc1 was read as NPC1 prom act 9%, Rab9 prom act 9%, ELG1 genotox 5% and FLuc counter 17µM*.
`CC(=O)Nc1ccc(OCc2nnc(-c3ccccc3)o2)cc1` gave NPC1 prom act 3%, Rab9 prom act 14%, ELG1 genotox 11% and FLuc counter -14%.
For O=C(NCc1ccccc1)c1ccc2c(=O)n3c(nc2c1)CCCCC3 the results were NPC1 prom act -1%, Rab9 prom act 6%, ELG1 genotox 3% and FLuc counter -1%.
`CCOC(=O)C1CCN(C(=O)c2nn(-c3ccc(OC)cc3)c(=O)c3c2c2ccccc2n3C)CC1` gave SMN2 splice enh -3% and FLuc counter 2%.
Screening O=C(Nc1ccc2ccccc2c1)c1cccnc1 returned SMN2 splice enh inconclusive, NPC1 prom act 4µM*, Rab9 prom act 1.4µM*, ELG1 genotox inconclusive and FLuc counter 9.5µM*.
O=C(Cc1cccs1)Nc1ccc(-c2nnc(-c3ccco3)o2)cc1 was read as SMN2 splice enh 14%, NPC1 prom act 26%, Rab9 prom act inconclusive, ELG1 genotox inconclusive and FLuc counter 3%.
Screening Cc1ccc2oc(C(=O)N3CCC(C(N)=O)(N4CCCCC4)CC3)c(C)c2c1 returned NPC1 prom act -1%, Rab9 prom act 0%, ELG1 genotox -2% and FLuc counter -1%.
Cc1ccccc1OCC(=O)N/N=C/c1ccccn1 was read as SMN2 splice enh 6%, NPC1 prom act -6%, Rab9 prom act -5%, ELG1 genotox -3% and FLuc counter 2%.
Oc1ccc(N=Cc2ccc(-c3cccs3)s2)cc1 was read as SMN2 splice enh -34%, NPC1 prom act -4%, Rab9 prom act -1%, ELG1 genotox 0% and FLuc counter 8.5µM*.
COc1ccccc1/C=C/c1nc2ccccc2n1C(C)C was read as SMN2 splice enh inconclusive and FLuc counter 3.4µM*.
Screening Cc1ccc(NC(=O)C2=C(c3ccccc3)S(=O)(=O)CCS2(=O)=O)cc1 returned SMN2 splice enh -45%, NPC1 prom act -37%, Rab9 prom act -40%, ELG1 genotox -10% and FLuc counter -11%.
`COC(=O)/C=C1/S/C(=N/N=C/c2ccco2)NC1=O` gave NPC1 prom act -1%, Rab9 prom act 2%, ELG1 genotox 2% and FLuc counter inconclusive.
`Cc1cccc(C)c1NC(=O)CC(NCCc1ccccc1)C(=O)O` (stereo not drawn) gave SMN2 splice enh -8%, NPC1 prom act 0%, Rab9 prom act -2%, ELG1 genotox -2% and FLuc counter 1%.
Screening COc1cc(-c2nc(-c3ccc4c(c3)-c3ccccc3S4(=O)=O)c(-c3ccccc3)[nH]2)cc(OC)c1OC returned SMN2 splice enh 29%, NPC1 prom act 0%, Rab9 prom act 5%, ELG1 genotox -9% and FLuc counter 4.8µM*.
CC(=O)Nc1ccc(C(=O)COC(=O)CCc2ccccc2)c(F)c1 was read as NPC1 prom act -1%, Rab9 prom act -2%, ELG1 genotox -2% and FLuc counter -1%.
COc1cc(Br)c(/C=C(\C#N)c2nc3ccccc3[nH]2)cc1OC was read as SMN2 splice enh 28% and FLuc counter 8.5µM*.
Screening O=C1N/C(=N/N=C/c2ccc(O)cc2)SC1Cc1ccccc1 (stereo not drawn) returned NPC1 prom act 2%, Rab9 prom act 1%, ELG1 genotox 14% and FLuc counter 2.4µM*.
O=C(Cn1nnc(-c2ccc(NC(=O)c3ccccc3F)cc2)n1)NCc1ccc(F)cc1 was read as NPC1 prom act 19%, Rab9 prom act 23%, ELG1 genotox 12% and FLuc counter -4%.
O=C(Nc1ccc(Nc2ccccc2)cc1)Nc1ccccc1Cl was read as NPC1 prom act inconclusive, Rab9 prom act inconclusive, ELG1 genotox inconclusive and FLuc counter 11µM*.
For Fc1ccc(-c2csc(Nc3ccccn3)n2)cc1 the results were NPC1 prom act 3.5µM*, Rab9 prom act 3.2µM*, ELG1 genotox 2.1µM* and FLuc counter 1.5µM*.
COc1cccc(Nc2nc(-c3sc(NC(=O)c4ccccc4)nc3C)cs2)c1 was read as SMN2 splice enh -59%, NPC1 prom act 0%, Rab9 prom act -1%, ELG1 genotox -7% and FLuc counter 19µM*.
For NC(=O)N/N=C/c1cn(-c2ccccc2)nc1-c1ccccc1 the results were SMN2 splice enh inconclusive, NPC1 prom act 19%, Rab9 prom act 17%, ELG1 genotox inconclusive and FLuc counter 6.7µM*.
Cc1ccnc(NC(=O)CNC(=O)c2ccc3c(c2)OCO3)c1 was read as NPC1 prom act 0%, Rab9 prom act 1%, ELG1 genotox 19% and FLuc counter -6%.
O=C(/C=C/c1ccccc1Cl)NC1CCCCC1 was read as NPC1 prom act 2.8µM*, Rab9 prom act 3.5µM*, ELG1 genotox inconclusive and FLuc counter 11µM*.
Cc1ccsc1/C=C1\SC(N2CC(C)OC(C)C2)=NC1=O (stereo not drawn) was read as SMN2 splice enh 5%, NPC1 prom act -3%, Rab9 prom act -6%, ELG1 genotox 0% and FLuc counter inconclusive.
Screening CC(=O)Nc1ccc(C(=O)CN2C(=O)CSC2=O)cc1 returned NPC1 prom act -1%, Rab9 prom act 4%, ELG1 genotox 0% and FLuc counter 5%.
Screening CCC1CCc2nc3sc(C(=O)Nc4cccc(C(F)(F)F)c4)c(N)c3cc2C1 (stereo not drawn) returned SMN2 splice enh -6% and FLuc counter -5%.
`Cc1cccc(Nc2nnc(SCC(=O)NCc3cccs3)s2)c1` gave SMN2 splice enh 5%, NPC1 prom act 7%, Rab9 prom act 11%, ELG1 genotox 6% and FLuc counter 11µM*.
